# From PubChem BioAssay
# Compounds with a hit are over-represented: about 2% of the library has one in this group of screens.
# A3G deaminase: inhibitors of human APOBEC3G DNA deaminase; Q9HC16; recombinant A3G, ssDNA deamination FAM/TAMRA fluorescence; inhibition, % at 20 µM; 0.28% of 330,000 active; AID 493012;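 active means inhibition of at least 40% at 20 µM, with no more than 30% in the related APOBEC3A deaminase screen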;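 further: plate controls were DMSO wells with A3G for no effect and wells lacking A3G enzyme for full effect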
# Neddylation inh: blocks human cullin neddylation | inhibition, % at 25 µM | P61081+Q13564 | 0.58% of 360,000 active | TR-FRET cullin neddylation, biochemical; in the data active means inhibition above about 36%
# Target sequence (P61081 whole entry, looked up): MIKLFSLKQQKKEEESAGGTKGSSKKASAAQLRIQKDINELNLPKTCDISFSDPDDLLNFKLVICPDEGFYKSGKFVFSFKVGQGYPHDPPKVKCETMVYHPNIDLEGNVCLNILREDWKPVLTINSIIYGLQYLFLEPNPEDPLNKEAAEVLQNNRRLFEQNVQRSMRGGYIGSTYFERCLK
# Target sequence (Q13564 whole entry, looked up): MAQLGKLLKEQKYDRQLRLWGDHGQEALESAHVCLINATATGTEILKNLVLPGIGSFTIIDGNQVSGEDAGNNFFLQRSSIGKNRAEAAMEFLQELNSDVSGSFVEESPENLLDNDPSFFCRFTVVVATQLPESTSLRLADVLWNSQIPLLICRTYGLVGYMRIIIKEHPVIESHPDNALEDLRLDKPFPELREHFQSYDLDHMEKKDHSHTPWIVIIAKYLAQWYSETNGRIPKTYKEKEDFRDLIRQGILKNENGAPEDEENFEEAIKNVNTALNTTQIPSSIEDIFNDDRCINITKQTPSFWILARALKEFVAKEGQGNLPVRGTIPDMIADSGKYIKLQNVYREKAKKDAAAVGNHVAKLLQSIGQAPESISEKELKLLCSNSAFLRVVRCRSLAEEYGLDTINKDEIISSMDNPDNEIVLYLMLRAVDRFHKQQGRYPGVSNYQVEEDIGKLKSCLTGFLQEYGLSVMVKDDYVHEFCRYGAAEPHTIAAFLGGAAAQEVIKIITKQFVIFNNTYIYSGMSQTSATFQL
# NPR2 activator: GC-B (human) receptor activation; P20594; HEK293-GC-B cells, CNP EC30, cGMP TR-FRET; 0% at EC30 CNP, 100% saturating CNP; activation, % at 10 µM; 0.11% of 370,000 active; AID 1920062;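 active means activation at 10 µM reaching about 35% in either raw or pattern-adjusted values, limit read from the data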
# GC-A act: GC-A (human) enzyme activation. P16066. HEK293 GC-A cells, cGMP TR-FRET, EC30 ANP; 0% at EC30 ANP, 100% saturating ANP. activation, % at 10 µM. 0.14% of 370,000 active; in the data active means activation above about 40%
# APOBEC3A inh: inhibitors of human APOBEC3A DNA deaminase | recombinant A3A, FAM/TAMRA ssDNA deamination fluorescence | inhibition, % at 20 µM | 0.41% of 330,000 active;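 active means at least 40% inhibition at 20 µM here, with at most 30% in a related deaminase screen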;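 further: plate controls were A3A with DMSO for no effect and wells lacking A3A enzyme for full effect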
# PfGluPho inh: PfG6PD (Plasmodium falciparum) enzyme inhibition; PfGluPho enzyme, NADPH resazurin-diaphorase fluorescence; inhibition, % at 20 µM; 0.78% of 350,000 active;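 active means inhibition reaching at least a set limit at 20 µM in the primary screen, cut at about 59% in these data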;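 further: 0% = DMSO wells with substrate and 100% = DMSO wells lacking glucose-6-phosphate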
# Neddyl conf: cullin neddylation inhibition, confirmation; calls only at 25 µM; TR-FRET cullin neddylation biochemical assay; 13% of 1,800 active; shares compounds with Neddylation inh; in the data active means inhibition above about 40%;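 further: neddylation substrate is the cullin 1 ring ligase complex with SKP2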
# An asterisk follows results filed as active; i = inactive; . = no result shown; + = active, no number.
SMILES,A3G deaminase,Neddylation inh,NPR2 activator,GC-A act,APOBEC3A inh,PfGluPho inh,Neddyl conf
O=C(c1ccc2c(c1)OCO2)N1CCC(Oc2cccnc2)CC1,.,.,2.6,5.6,.,.,.
COc1ccc(-c2cn3cccnc3n2)cc1NC(=O)C1CC1,1.4,26.4,5.3,2.2,4.3,11.8,.
CCc1ccc(N(C(=O)c2snc(C(N)=O)c2N)C(C(=O)NC2CCCC2)c2ccco2)cc1 (stereo unspecified),-7.5,40.6*,0.7,-2.2,-4.5,5.2,i
COc1ccc2[nH]c(=O)c(CN(Cc3nnnn3Cc3ccccc3)CC3CCCO3)cc2c1 (stereo unspecified),-4.2,46.0*,-5.4,-9.3,-4.3,-4.8,i
OC(CN1CCN(c2ccc(F)cc2)CC1)c1ccc(Cl)cc1 (stereo unspecified),-6.3,1.4,-1.2,8.5,-2.9,0.2,.
O=C(Nc1ccccc1)Nc1nc2ncccn2c1-c1ccc(C(F)(F)F)cc1,.,.,3.0,4.0,.,.,.
Cc1ccccc1C(=O)N/N=C/c1ccc([N+](=O)[O-])s1,-2.2,12.2,-4.3,-1.8,-1.4,35.1,.
CCCC(=O)OC12CCCN(C1)/C(=C/c1cccc(N(C)C)c1)C2 (stereo unspecified),.,.,-11.0,2.7,.,.,.
Cc1nn(C)c(C)c1CN(C)C(=O)c1cc2nc(-c3ccco3)cc(C(F)(F)F)n2n1,-4.5,41.7*,8.4,0.4,-16.7,4.2,i
CCCc1ccc(Oc2cn[nH]c2-c2ccc(O)cc2O)cc1,-2.7,4.2,1.4,40.1*,-1.2,-31.8,.
OC1CCN(c2c3c(nc4cc(-c5ccc(F)cc5)nn24)CCC3)CC1,-3.3,44.9*,1.5,-5.9,-0.4,24.8,i
COCCNc1nnnc2c1sc1nc(N3CCOCC3)c3c(c12)CC(C)(C)OC3,-3.2,6.0,27.6,29.4,-11.4,21.9,.
O=C(O)c1cc(C(=O)O)cc(N2C(=O)c3ccccc3C2=O)c1,.,.,10.6,4.2,.,.,.
O=C(CCN1C(=O)S/C(=C/c2ccccc2)C1=O)Nc1ccc(O)c(C(=O)O)c1,-3.0,43.7*,-6.0,7.3,-2.0,-44.7,i
COc1cc(C[C@@H](C)[C@@H](C)Cc2ccc(O)c(OC)c2)ccc1O,-6.7,-14.7,-6.8,-4.0,-2.4,-6.9,.
COc1ccc(CCN(C)C(=O)CN2C(=O)NC3(CCCCC3C)C2=O)cc1OC (stereo unspecified),-8.6,58.5*,-0.1,2.8,3.1,3.0,i
COc1cccc(-c2ccc(C#N)c(=O)[nH]2)c1,-5.1,58.6*,-2.3,0.8,-3.2,22.7,.
Cc1cc(C)cc(Oc2nc3ccccn3c(=O)c2/C=C(\C#N)C(=O)NC2CCS(=O)(=O)C2)c1 (stereo unspecified),-6.1,47.5*,-4.2,-0.7,-4.2,-11.6,i
Cc1cc(=O)oc2cc(OC(C)C(=O)N3CCOCC3)c(Cl)cc12 (stereo unspecified),.,44.2*,-0.4,2.3,.,18.8,i
O=C(CN1c2cccc3cccc(c23)S1(=O)=O)NCc1ccc(F)cc1,1.8,45.8*,2.0,0.0,2.5,-3.2,+
COC(=O)[C@]12C=CCN1[C@@H](c1ccc(OC)c(OC)c1)c1c(c3ccccc3n1S(=O)(=O)c1ccc(C)cc1)C2,.,.,0.4,-3.4,.,.,.
Cc1ccccc1-n1nc2c(c1NC(=O)c1cc3ccccc3oc1=O)CS(=O)(=O)C2,-5.2,.,37.8*,30.6,-0.7,-10.5,.
Cc1ccc(C)c(NC(=O)CCC(=O)N/N=C/c2cccnc2)c1,-4.8,-5.0,-0.8,1.3,-1.8,0.0,.
OCCCN=C1CCCc2c1[nH]c1ccc(Cl)cc21,-1.4,39.7*,1.1,8.0,-3.7,6.8,i
COc1ccc(-n2c(SCc3nc4ccccc4[nH]3)nc3ccccc3c2=O)cc1,.,.,9.6,0.9,.,.,.
SMILES,A3G deaminase,Neddylation inh,NPR2 activator,GC-A act,APOBEC3A inh,PfGluPho inh,Neddyl conf
CC(C)CNc1nnnc2c1sc1nc(N3CCOCC3)c3c(c12)CCCC3,1.7,-0.8,52.1*,51.1*,-11.6,-14.5,.
CCN(CC)CCNC(=O)c1ccc(NC(=O)c2cc(-c3ccco3)nc3ccccc23)cc1,12.7,53.3*,2.9,-0.1,33.1,16.4,i
CN(C)C(=O)c1ccc(NC(=O)c2cc(-c3ccco3)nc3ccccc23)cc1,13.2,53.5*,-1.7,0.9,37.2,9.1,.
CCCCC(=O)Nc1cccc(-c2nc3ncccc3o2)c1C,-3.0,38.1*,1.3,-0.2,-5.2,1.2,i
Cc1ccc(C)c(CN2C(=O)COc3ccccc32)c1,-2.7,8.3,-5.9,-17.2,-7.0,-1.0,.
CC(C)(C)N(Cc1cn(CC2CCCCC2)nn1)S(=O)(=O)c1ccccc1Br,.,.,5.6,-0.5,.,.,.
COc1ccc(C2C3=C(Nc4ncnn42)c2ccccc2CCC3)cc1 (stereo unspecified),1.9,43.6*,-3.4,-18.7,1.7,2.2,i
COc1ccc(Cn2cc(CN3[C@@H](Cc4ccccc4)COc4cc(Br)ccc4S3(=O)=O)nn2)cc1,.,.,5.3,2.5,.,.,.
O=C(c1cnn2c(C(F)(F)F)cc(-c3ccc4c(c3)OCO4)nc12)N1CCCC1,0.8,24.5,44.8*,37.8,-0.2,-4.8,.
COc1cc2oc(=O)cc(CN3CCCCC3)c2cc1Cl,.,40.7*,0.0,4.3,.,.,i
CC(C)(C)OC(=O)[C@H](Cc1ccccc1)NC(=O)c1ncn2c1c(=O)[nH]c1ccc(Br)cc12,.,-316.8,39.1*,19.4,.,-22.6,.
CCOC(=O)CSc1nc(C)cc(=O)[nH]1,0.3,-0.8,7.9,3.9,1.0,-15.7,.
C[C@@H]1CN([C@@H](C)CO)C(=O)c2cc(/C=C/c3ccccc3)cnc2O[C@@H]1CN(C)S(=O)(=O)c1ccc(F)cc1,.,41.4*,-0.8,3.1,.,3.1,i
COc1ccccc1N=c1oc2cc(O)ccc2cc1C(=O)NCC1CCCO1 (stereo unspecified),-1.4,.,2.8,-1.6,2.2,-19.7,.
CC(C)(C)C(=O)Cn1ncc(Br)c(Br)c1=O,.,-382.0,1.5,61.9*,.,-5.5,.
COc1cccc(CNC(=O)C[C@H]2CC[C@H]3[C@@H](COc4ccc(NC(=O)c5cccs5)cc4C(=O)N3C)O2)c1,.,.,-1.2,1.4,.,.,.
COC(=O)[C@]12C[C@H](CC(=O)N3CCSCC3)C(=O)N(CCC3=CCCCC3)C1=C[C@H](C(C)(C)C)O[C@@H]2C,.,.,5.1,-8.0,.,.,.
COc1cc(/C=N/NC(=O)c2nnn(-c3nonc3N)c2C(C)C)ccc1OCc1ccccc1,-3.2,42.6*,4.2,3.5,-3.1,4.6,i
